Source: PubChem BioAssay (NCI)
About 83,000 compounds went through this panel and 20% of them were active in at least one assay; those are over-represented in the sample as a whole.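 Method: cells in 96-well plates; compound added at one concentration; 48 h incubation; percent growth measured; values under 10 scored active.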 A number with no mark means an inactive call. Active and inactive are the calls of the source.

Columns and labels:
Test in all cases: NCI-60 one-dose screen, 48 h (100 = growth as untreated, 0 = no growth, -100 = all killed)
Conditions in all cases: 10 µM
[1] = test system: SK-MEL-2 melanoma
[2] = test system: EKVX NSCLC
[3] = test system: SN12C renal
[4] = test system: UO-31 renal
[5] = test system: ACHN renal
[6] = test system: CAKI-1 renal
[7] = test system: A498 renal
[8] = test system: CCRF-CEM leukemia
[9] = test system: MOLT-4 leukemia
[10] = test system: TK-10 renal

SMILES | growth [1] | growth [2] | growth [3] | growth [4] | growth [5] | growth [6] | growth [7] | growth [8] | growth [9] | growth [10]
COc1cc(/C=C2\CCCC3=C2NC(N)=NC3c2cc(OC)c(OC)c(OC)c2)cc(OC)c1OC (stereo not drawn) | -0.813% (active) | 56% | -5.19% (active) | 34.3% | -37.9% (active) | -4.06% (active) | 0.45% (active) | 2.89% (active) | -3.56% (active) | 
CN(C)CCOc1cccc(-c2nc3sccn3c2-c2ccnc(S(C)(=O)=O)n2)c1 | 117% | 99.5% | 90.5% | 72.1% | 92.2% | 99.5% | 59.6% |  | 99.9% | 
NS(=O)(=O)c1ccc(N2N=C(c3ccccc3)CCC2=O)cc1 | 107% | 130% | 101% | 104% | 114% |  | 83% | 108% | 93.2% | 
COc1cc(/C=C2\CCCC3C2=Nc2ccccc2NC3c2cc(OC)c(OC)c(OC)c2)cc(OC)c1OC (stereo not drawn) | 17.9% | 59.8% | -4.27% (active) | 5.57% (active) | -23% (active) | 6.51% (active) | -22.4% (active) | 4.32% (active) | 0.606% (active) | 
O=c1c(Br)ccc(Br)cc1Br | -73.3% (active) | 99.1% | 4.44% (active) |  | -79.1% (active) | -81.3% (active) | 93% | -41.4% (active) | -36.8% (active) | -44.5% (active)
Cc1c2c(nn1C(=O)c1nn(-c3ccc(Cl)cc3)cc1O)-c1ccccc1CC2 | 0.774% (active) | 6.22% (active) | 29.2% | 10.3% | 16.7% | -25.5% (active) | 80.5% | -7.92% (active) | -1.46% (active) | 
CN(C)c1nc(N)c2nccnc2n1 | 97.9% | 98.3% | 99.6% |  | 105% | 84.7% | 93% | 114% | 98.1% | 104%
CC(=O)COc1ccc(Cl)cc1Cl | 113% | 93% | 95.3% |  | 116% | 107% | 82.9% |  |  | 105%
COc1ccc(C(=O)c2cc3c(OC)c(OC)c(OC)cc3[nH]2)cc1 | 43.7% | 98.4% | 75.1% | 56% | 79.4% | 128% | 59.9% | 42.8% | 50.2% | 
Nc1nc(N)c(N)c(Nc2ccc(CCO)cc2)n1 | 118% | 91.9% | 100% |  | 106% | 100% | 92.8% |  |  | 102%
Cc1ccc(C(SCC(N)C(=O)O)(c2ccc(C)cc2)c2ccc(C)cc2)cc1 (stereo not drawn) | -52.1% (active) | -8.36% (active) | 42.3% | 25.3% | 60.3% |  | 46.3% | 6.77% (active) | 7.71% (active) | 
COc1cc2c(Nc3ccc(S(N)(=O)=O)cc3)ncnc2c(OC)c1OC | 92.4% | 100% | 93.5% | 67.3% | 99.4% | 92% | 103% | 92.5% | 97.3% | 
COc1cc(C2CC(c3ccccc3)=NN2C(C)=O)cc(OC)c1OC (stereo not drawn) | 47.6% | 51% | 63.5% | 58.1% | 54.9% | 38.8% | 50.6% | 34.5% | 29% | 
CCCCN1C(=O)CC(SC2CC(=O)N(CCCC)C2=O)C1=O (stereo not drawn) | 99.7% | 98.5% | 102% |  | 99% | 88.6% | 99.6% | 97.1% | 103% | 103%
CCN(CC)CCCC(C)Nc1c2ccc(Cl)cc2nc2ccc(OC)cc12 (stereo not drawn) | 57.6% | 49% | 33.2% |  | 14.2% | 1.55% (active) | 74% | 39.4% | 15.5% | 23.9%
